Inconclusive results are not listed. The source made the active and inactive calls. Calls come from the whole dose curve; as a rule, active = well fitted curve in the direction sought with a large enough effect in the repeat runs; inconclusive = weak or mixed curves; inactive = no such curve, though single readings can be large; an effect the other way counts as inactive or inconclusive.
Assays:
[1] = qHTS RealTime-Glo MT Cell Viability Assay in HEK293 cells - 0 hour (AID 1224880); note: top concentration of the series differs between compounds; nearly all actives have a fitted effect of over 45% in size
Method in brief: (§1)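 Tox21 screen in HEK293 using RealTime-Glo MT chemistry, with cells and reagent co-dispensed. Luminescence proportional to viable cell number was captured at intervals during 40 h compound exposure at 37 C.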

[2] = A CellTox Green Cytotoxicity Assay to monitor cytotoxicity in HEK293 cells - 32 hour (AID 1224881); note: nearly all actives have a fitted effect of over 40% in size
Method in brief: (§2)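 Seeding of HEK293 cells together with cytotoxicity dye preceded a 5 h incubation at 37 C/5% CO2. Test compounds in DMSO were then added and fluorescence monitored across 40 h.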

[3] = A CellTox Green Cytotoxicity Assay to monitor cytotoxicity in HepG2 cells - 0 hour (AID 1224882); note: nearly all actives have a fitted effect of over 35% in size
Method in brief: (§3)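 Nonlytic assay: viable cells exclude the dye, so fluorescence scales with cell death. HepG2 at 600 cells/well, compounds added after 5 h, signal read across 40 h.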

[4] = A CellTox Green Cytotoxicity Assay to monitor cytotoxicity in HepG2 cells - 32 hour (AID 1224883); note: nearly all actives have a fitted effect of over 50% in size
Method in brief: as §3

[5] = A CellTox Green Cytotoxicity Assay to monitor cytotoxicity in HEK293 cells - 8 hour (AID 1224884); note: nearly all actives have a fitted effect of over 35% in size
Method in brief: as §2

[6] = qHTS RealTime-Glo MT Cell Viability Assay in HepG2 cells - 16 hour (AID 1224885); note: nearly all actives have a fitted effect of over 50% in size
Method in brief: (§4)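 Tox21 10K library screened in qHTS format on HepG2 cells carrying RealTime-Glo reagents. Compounds were added after a 5 h preincubation, and the luminescent signal from continuous culture was measured repeatedly during 40 h treatment.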

[7] = qHTS RealTime-Glo MT Cell Viability Assay in HEK293 cells - 8 hour (AID 1224887); note: top concentration of the series differs between compounds; nearly all actives have a fitted effect of over 50% in size
Method in brief: as §1

[8] = A CellTox Green Cytotoxicity Assay to monitor cytotoxicity in HEK293 cells - 16 hour (AID 1224888); note: nearly all actives have a fitted effect of over 35% in size
Method in brief: as §2

[9] = qHTS RealTime-Glo MT Cell Viability Assay in HepG2 cells - 0 hour (AID 1224889); note: nearly all actives have a fitted effect of over 50% in size
Method in brief: as §4

[10] = A CellTox Green Cytotoxicity Assay to monitor cytotoxicity in HepG2 cells - 8 hour (AID 1224890); note: nearly all actives have a fitted effect of over 45% in size
Method in brief: as §3

[11] = qHTS assay to identify small molecule antagonists of the estrogen receptor alpha (ER-alpha) signaling pathway using the BG1 cell line in the presence of 0.1 nM 17-beta-estradiol - cell viability counter screen (AID 1259241); note: nearly all actives have a fitted effect of over 40% in size
Method in brief: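 Cytotoxicity counter-screen: live-cell protease activity measured by fluorescence (30 min reagent step) in the same wells. Cells were VM7Luc4E2 with endogenous ER-alpha and ERE-driven luciferase, treated 22 hr at 37C alongside 0.1 nM 17beta-estradiol final.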

[12] = qHTS assay to identify small molecule antagonists of the androgen receptor (AR) signaling pathway using the MDA cell line in the presence of 0.5 nM R1881 - cell viability counter screen (AID 1259242); note: nearly all actives have a fitted effect of over 45% in size
Method in brief: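 R1881 at 0.5 nM final stimulated MDA-kb2 cells during 16 hr compound treatment at 37C. Cytotoxicity read: CellTiter-Fluor fluorescence after 30 min.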

[13] = target: Estrogen receptor (Homo sapiens) (UniProt P03372); assay: qHTS assay to identify small molecule antagonists of the estrogen receptor alpha (ER-alpha) signaling pathway using the BG1 cell line in the presence of 0.1 nM 17-beta-estradiol (AID 1259244); note: nearly all actives have a fitted effect of over 50% in size
Sequence of Estrogen receptor (Homo sapiens) (P03372 whole entry, looked up): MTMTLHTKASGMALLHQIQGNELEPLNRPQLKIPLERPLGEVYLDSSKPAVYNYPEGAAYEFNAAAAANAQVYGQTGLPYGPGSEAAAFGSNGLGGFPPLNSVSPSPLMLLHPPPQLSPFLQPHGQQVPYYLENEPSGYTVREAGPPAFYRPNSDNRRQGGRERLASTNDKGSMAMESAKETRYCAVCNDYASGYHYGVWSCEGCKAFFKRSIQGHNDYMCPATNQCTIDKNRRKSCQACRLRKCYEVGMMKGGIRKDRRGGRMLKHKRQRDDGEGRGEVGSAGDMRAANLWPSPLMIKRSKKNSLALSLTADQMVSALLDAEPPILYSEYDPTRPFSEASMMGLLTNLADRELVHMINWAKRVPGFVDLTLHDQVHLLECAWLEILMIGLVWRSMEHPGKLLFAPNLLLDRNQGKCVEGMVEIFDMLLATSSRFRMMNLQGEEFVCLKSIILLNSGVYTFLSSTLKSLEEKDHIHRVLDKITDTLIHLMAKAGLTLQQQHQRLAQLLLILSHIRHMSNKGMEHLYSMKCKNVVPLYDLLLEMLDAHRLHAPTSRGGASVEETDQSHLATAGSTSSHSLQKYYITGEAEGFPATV
Method in brief: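 VM7Luc4E2; 4xERE-luciferase; 0.1 nM E2 final; 22 h co-incubation, 37C; ONE-Glo luminescence after 30 min at room temperature.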

[14] = qHTS assay to identify small molecule HDAC inhibitors (AID 1259364);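 note: wild-type HCT-116 cells with endogenous class I/II HDAC activity; top concentration of the series differs between compounds; nearly all actives have a fitted effect of over 45% in size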
Method in brief: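 Relative class I and II HDAC activity is taken from the luminogenic signal in HCT-116 cells, with compound exposure 2 hr and reagent development 30 min at room temperature.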

[15] = qHTS assay to identify small molecule HDAC inhibitors - cell viability counter screen (AID 1259365)
Method in brief: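 CellTiter-Glo luminescence (30 min, room temperature) reported viability after a 2 h compound exposure at 37 C. Cells: wild-type HCT-116, 1,500 per well, seeded the night before.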

[16] = qHTS assay to identify small molecule agonists of the sonic hedgehog signaling (Shh) pathway - cell viability counter screen (AID 1259366); note: nearly all actives have a fitted effect of over 50% in size
Method in brief: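 Cytotoxicity counter screen: CellTiter-Fluor reagent added after 23 h compound exposure, then 1 h at 37C and fluorescence read. Cells were 3T3 Gli1-Luc, seeded 2,000 per well and dosed 4 h post-plating.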

[17] = qHTS assay to identify small molecule antagonists of the sonic hedgehog signaling (Shh) pathway - cell viability counter screen (AID 1259367); note: nearly all actives have a fitted effect of over 55% in size
Method in brief: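 Cells: 3T3 Gli1-Luc, 2,000/well, 4 hr pre-incubation. Compounds in DMSO, then conditioned medium. Incubation 24 hr, 37C, 5% CO2. CellTiter-Fluor at 23 hr, 1 hr, fluorescence.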
% is set by controls: 0 for no effect and ±100 for the full control effect.

O=C(O)c1ccccc1-n1cc(C(=O)O)c(=O)c2cc(Nc3c(F)cc(F)cc3Cl)c(Cl)cc21
inactive: Potency [1] | Potency [2] | Potency [3] | Potency [4] | Potency [5] | outcome [6] | Potency [7] | Potency [8] | Potency [9] | Potency [10] | Potency [11] | Potency [12] | Potency [13] | Potency [14] | outcome [15] | Potency [16] | Potency [17]

COC(=O)c1cc(Cl)ccc1[N+](=O)[O-]
inactive: Potency [1] | Potency [2] | Potency [3] | Potency [4] | Potency [5] | outcome [6] | Potency [7] | Potency [8] | Potency [9] | Potency [10] | Potency [11] | Potency [12] | Potency [13] | Potency [14] | outcome [15] | Potency [16] | Potency [17]

OCCc1ccncc1
inactive: Potency [1] | Potency [2] | Potency [3] | Potency [4] | Potency [5] | outcome [6] | Potency [7] | Potency [8] | Potency [9] | Potency [10] | Potency [11] | Potency [12] | Potency [13] | Potency [14] | outcome [15] | Potency [16] | Potency [17]

Cc1c(Cl)cccc1[N+](=O)[O-]
inactive: Potency [1] | Potency [2] | Potency [3] | Potency [4] | Potency [5] | outcome [6] | Potency [7] | Potency [8] | Potency [9] | Potency [10] | Potency [11] | Potency [12] | Potency [14] | outcome [15] | Potency [16] | Potency [17]

O=C(O)CNc1ccccc1
inactive: Potency [1] | Potency [2] | Potency [3] | Potency [4] | Potency [5] | outcome [6] | Potency [7] | Potency [8] | Potency [9] | Potency [10] | Potency [11] | Potency [12] | Potency [14] | outcome [15] | Potency [16] | Potency [17]

O=C(O)c1ccc2c(c1)nc(C(=O)NC1CCN(C3CC3)CC1)n2Cc1cc(-c2ccc(Cl)s2)on1
inactive: activity change, negative = cytotoxicity [1] -5.93% [at 15.8 µM] | cytotoxicity increase [2] 1.64% [at 15.8 µM] | cytotoxicity [3] -4.38% [at 15.8 µM] | cytotoxicity increase [4] -6.61% [at 15.8 µM] | cytotoxicity increase [5] -5.24% [at 15.8 µM] | activity change, negative = cytotoxic [6] -5.36% [at 15.8 µM] | activity change, negative = cytotoxicity [7] 8.44% [at 15.8 µM] | activity change [8] 0.74% [at 15.8 µM, active compounds read high] | activity change, negative = cytotoxicity [9] -12.8% [at 15.8 µM] | cytotoxicity increase [10] 1.82% [at 15.8 µM] | activity change, negative = cytotoxicity [11] 3.2% [at 19 µM] | viability change, negative = cytotoxic [12] 1.29% [at 19 µM] | activity change, negative = inhibition [13] -4.46% [at 19 µM] | activity change, negative = inhibition [14] -4.76% [at 19 µM] | viability change, negative = cytotoxic [16] 1.29% [at 19 µM] | viability change, negative = cytotoxic [17] 0.451% [at 19 µM]

COc1cccc([C@H](O)C2CCN(CCc3ccc(F)cc3)CC2)c1OC
inactive: Potency [1] | Potency [2] | Potency [3] | Potency [4] | Potency [5] | outcome [6] | Potency [7] | Potency [8] | Potency [9] | Potency [10] | Potency [11] | Potency [12] | Potency [13] | Potency [14] | outcome [15] | Potency [16] | Potency [17]

Source: PubChem BioAssay (Tox21)
